Measurements: PubChem BioAssay (Tox21)
Values joined by “and” are separate entries in the source; they are usually repeats but may differ in a detail not shown here. Equal entries are not always repeated. Records with an inconclusive call do not appear. Where a call stands in place of a potency, no number is given. Some structures have more than one record in an assay (separate samples or runs), and their calls can disagree. Active and inactive are the calls of the source. Calls come from the whole dose curve; as a rule, active = well fitted curve in the direction sought with a large enough effect in the repeat runs; inconclusive = weak or mixed curves; inactive = no such curve, though single readings can be large; an effect the other way counts as inactive or inconclusive.

Columns and labels:
[1] = qHTS assay to identify small molecule antagonists of the glucocorticoid receptor (GR) signaling pathway - cell viability counter screen (AID 720693); note: nearly all actives have a fitted effect of over 55% in size
[2] = qHTS assay for identifying genotoxic compounds that show differential cytotoxicity against isogenic chicken DT40 cell lines with known DNA damage response pathways - wild type cell line (AID 743012); note: nearly all actives have a fitted effect of over 60% in size; note: potency is the fitted concentration of half-maximal effect
In short: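 Viability of DNA repair-proficient chicken DT40 cells was assessed by CellTiter-Glo luminescence following 40 h compound exposure at 37 C/5% CO2.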

[3] = qHTS assay for identifying genotoxic compounds that show differential cytotoxicity against isogenic chicken DT40 cell lines with known DNA damage response pathways - Rev3 mutant cell line (AID 743014); note: nearly all actives have a fitted effect of over 55% in size; note: potency is the fitted concentration of half-maximal effect
[4] = qHTS assay for identifying genotoxic compounds that show differential cytotoxicity against isogenic chicken DT40 cell lines with known DNA damage response pathways - Rad54/Ku70 mutant cell line (AID 743015); note: nearly all actives have a fitted effect of over 60% in size; note: potency is the fitted concentration of half-maximal effect
[5] = qHTS assay to identify small molecule antagonists of the androgen receptor (AR) signaling pathway using the MDA cell line - cell viability counter screen (AID 743041; note: nearly all actives have a fitted effect of over 45% in size; note: potency is the fitted concentration of half-maximal effect)
In short: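 Using the breast carcinoma line MDA-kb2 AR-luc, test chemicals were co-incubated with R1881 for 16 h; CellTiter-Fluor reagent, added at 15.5 h, provided a fluorescence measure of live cells.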

[6] = qHTS assay to identify small molecule antagonists of the androgen receptor (AR) signaling pathway - cell viability counter screen (AID 743033; note: nearly all actives have a fitted effect of over 45% in size; note: potency is the fitted concentration of half-maximal effect)

Compound	Potency [1]	Potency [2]	Potency [3]	Potency [4]	Potency [5]	Potency [6]
C=C[C@@]1(C)CC(=O)[C@]2(O)[C@@]3(C)[C@@H](O)CCC(C)(C)[C@@H]3[C@H](O)[C@H](OC(C)=O)[C@@]2(C)O1	inactive	26.6 µM (active) and 30.6 µM (active)	inactive and 48.6 µM (active)	23.7 µM (active) and 24.3 µM (active)	26.6 µM (active) and 38.6 µM (active)	
Cc1ccc2c(c1)C(=O)OC2=O	inactive	inactive	inactive	inactive	inactive	
O=S1(=O)CCCO1	inactive	inactive	inactive	inactive	inactive	
CNC[C@H](O)c1ccc(O)c(O)c1	inactive	29.8 µM (active)	inactive		inactive	
Oc1ccc(C(c2ccc(O)cc2)C(Cl)(Cl)Cl)cc1		24.3 µM (active)	60.9 µM (active) and 48.6 µM (active)	60.9 µM (active) and 19.3 µM (active)	inactive	49 µM (active)
O=C(O)CCCC(=O)O	inactive	inactive	inactive	inactive	inactive	
O=C(O)COCCN1CCN(C(c2ccccc2)c2ccc(Cl)cc2)CC1 (stereo not drawn)	inactive				inactive	
O=C(CCCN1CCC(O)(c2ccc(Cl)cc2)CC1)c1ccc(F)cc1	inactive	5.96 µM (active) and 7.7 µM (active)	3.35 µM (active) and 1.72 µM (active)	5.96 µM (active) and 1.72 µM (active)	inactive	
CCO[Si](CCCNC(N)=O)(OCC)OCC	inactive	inactive	inactive	inactive	inactive	
CC(=O)[C@@]1(O)CC[C@H]2[C@@H]3C[C@H](C)C4=CC(=O)C=C[C@]4(C)[C@@]3(F)[C@@H](O)C[C@@]21C	inactive	inactive		43.3 µM (active)	inactive	inactive
Nc1cc([N+](=O)[O-])ccc1C(=O)O	inactive	inactive	inactive	inactive	inactive	
CC/C(=C(/CC)c1ccc(O)cc1)c1ccc(O)cc1		26.6 µM (active) and 30.4 µM (active) and 17.2 µM (active)	29.8 µM (active) and 27.3 µM (active)	26.6 µM (active) and 27.3 µM (active)	inactive	inactive and 48.6 µM (active)
CC(=O)Oc1c(C)c(C)c2c(c1C)CC[C@@](C)(CCC[C@H](C)CCC[C@H](C)CCCC(C)C)O2	inactive				inactive	inactive
C=C[C@H]1CN2CC[C@H]1C[C@@H]2[C@@H](O)c1ccnc2ccc(OC)cc12	inactive	29.8 µM (active)	47.8 µM (active)	29.8 µM (active) and 60.1 µM (active)	inactive	
Nc1ccc2c(O)cc(S(=O)(=O)O)cc2c1	inactive	inactive		inactive		inactive
